This note sets out measurements from PubChem BioAssay (NCATS).

SMILES strings stand for the structures. Inconclusive results are not listed. Calls of active or inactive are those of the source. Unless noted, the rule behind the calls is not given here.

Experiment [1] can be described thus: qHTS Assay for Identifying Gametocytocidal Compounds (AID 743244; active = well fitted curve in the direction sought with a large enough effect; an effect the other way counts as inactive or inconclusive; note: potency is the fitted concentration of half-maximal effect;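 for max response: % is set by controls: 0 for no effect and ±100 for the full control effect; actives lower the fluorescent signal which means gametocytes are killed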). Conditions: P. falciparum 3D7 stage III-V gametocytes, alamarBlue, 72 h; max response: stronger effect = lower value. The procedure, abridged:
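Viability read-out was resazurin reduction (alamarBlue, 24 h) measured at Ex 525/Em 598 nm. Beforehand, late-stage (III-V) 3D7 P. falciparum gametocytes at 20,000 cells/well were incubated with compound 72 h at 37C under 5% CO2.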
On the technique in general: qHTS replaces the single test concentration by a dilution series.

Experiment [2] can be described thus: qHTS profiling of the MIPE4 collection as inhibitors of Plasmodium falciparum (3D7) proliferation (AID 743344).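 Note: scaled between DMSO vehicle wells and 0.29 µM artemisinin as full inhibition.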 Particulars: P. falciparum 3D7 in erythrocytes, SYBR Green DNA fluorescence, 72 h; at 28.5 µM (top of the series) unless noted. The procedure, abridged: (§1)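 Erythrocytes infected with P. falciparum (0.3% parasitemia, 2.5% hematocrit) incubated with compounds 72 h at 37 C, 5% CO2. Lysis with saponin/Triton buffer containing SYBR Green I, overnight at room temperature in the dark; DNA fluorescence (485/535 nm) normalised to 0.29 uM artemisinin and DMSO.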

A short description of experiment [3]: qHTS profiling of the MIPE4 collection as inhibitors of Plasmodium falciparum (DD2) proliferation (AID 743345). Conditions: P. falciparum Dd2 in erythrocytes, SYBR Green DNA, 72 h; at 28.5 µM (top of the series) unless noted. The method in brief: as §1
The nature of experiment [4]: qHTS profiling of the MIPE4 collection as inhibitors of Plasmodium falciparum (DD2) proliferation (Rep 2) (AID 743346). Particulars: P. falciparum Dd2 in erythrocytes, SYBR Green DNA, 72 h; at 28.5 µM (top of the series) unless noted. The procedure, abridged: as §1
Experiment [5] is described as follows: High-throughput drug toxicity screening in the BPDCN cell line Gen2.2 (AID 1224824).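 Note: cells exposed to compounds for 48 h before reading.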 Conditions: Gen2.2 BPDCN cells; at 45.8 µM (top of the series) unless noted. The procedure, abridged: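 Gen2.2 cells, 500 per well in phenol red-free RPMI with 10% FBS, exposed to compounds 48 h at 37 C, 5% CO2; viability by CellTiter-Glo luminescence. Percent activity scaled to DMSO (100%) and 9.2 uM bortezomib final (0%).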

The nature of experiment [6]: High-throughput drug toxicity screening in the BPDCN cell line Cal-1 (AID 1224825). Conditions: Cal-1 BPDCN cell viability, qHTS; at 45.8 µM (top of the series) unless noted. The method in brief: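 Exponentially growing Cal-1 cells, 500 per well in phenol red-free RPMI with 10% FBS, were exposed to compounds for 48 h at 37 °C, 5% CO2. Viability was read by CellTiter-Glo luminescence and normalised to DMSO (100%) and 9.2 uM bortezomib (0%).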

A short description of experiment [7]: qHTS assay for measurement of the activity of small molecule inhibitors on Zika virus induced Caspase-3 activity in human astrocytoma cells (AID 1224859; active = well fitted curve in the direction sought with a large enough effect; an effect the other way counts as inactive or inconclusive; note: potency is the fitted concentration of half-maximal effect). The method in brief: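 Luminescent caspase-3/7 read-out (30 min reagent, room temperature) in human SNB-19 cells infected 6 h with ZIKV (2 FFU/cell) after 1 h compound pre-incubation; Data were normalised to uninfected and infected wells.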

The nature of experiment [8]: qHTS Screen of the MIPE 4.0 Collection Against Ewings Sarcoma (RDES) (AID 1259252; active = well fitted curve in the direction sought with a large enough effect; an effect the other way counts as inactive or inconclusive; note: potency is the fitted concentration of half-maximal effect; nearly all actives have a fitted effect of over 35% in size). The procedure, abridged:
(§2)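 Measured: ATP luminescence (CellTiter-Glo) 10 min after reagent addition, following 48 h drug treatment. Relative luciferase units converted to percent activity, with no-cell wells as full and DMSO wells as zero inhibition.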

Experiment [9] in a line: qHTS Screen of the MIPE 4.0 Collection Against Ewings Sarcoma (EW8) (AID 1259255; active = well fitted curve in the direction sought with a large enough effect; an effect the other way counts as inactive or inconclusive; note: nearly all actives have a fitted effect of over 35% in size; note: potency is the fitted concentration of half-maximal effect;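 for viability: 100% = DMSO-treated cells and 0% = medium-only wells without cells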). The method in brief:
as §2

In experiment [10] the target is T1, Hexokinase-4 (Homo sapiens) + Glucokinase regulatory protein (Homo sapiens) (UniProt P35557+Q14397). Briefly: qHTS assay for inhibitors of recombinant human GCK-GKRP interaction: Diaphorase-coupled assay (AID 743205; active = well fitted curve in the direction sought with a large enough effect; an effect the other way counts as inactive or inconclusive). The method in brief:
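Compounds pre-incubated 20 min with substrate, then 10 nM GST-GCK with 10 nM FLAG-GKRP added. GCK activity coupled via G6PDH and diaphorase to resorufin (5 mM glucose, 0.4 mM ATP, 0.15 mM NADP+, pH 7.6), read kinetically over 30 minutes at Ex 525/Em 590 nm.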

Experiment [11] addresses T1, Hexokinase-4 (Homo sapiens) + Glucokinase regulatory protein (Homo sapiens). Briefly: qHTS assay for inhibitors of recombinant human GCK-GKRP interaction: ADP-Glo assay (AID 743206; active = well fitted curve in the direction sought with a large enough effect; an effect the other way counts as inactive or inconclusive;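 note: plate controls were DMSO plus enzyme for no effect and no enzyme for full effect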). The procedure, abridged:
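GST-GCK and FLAG-GKRP (15 nM each in the dispensed mix, with 2 uM S6P) react with 0.4 mM ATP and 5 mM glucose (final) in Hepes pH 7.6 for 60 min at room temperature. ADP is measured by ADP-Glo luminescence.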

A short description of experiment [12]: qHTS profiling of the MIPE4 collection as inhibitors of Plasmodium falciparum (HB3) proliferation (AID 743347).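 Note: plate controls were DMSO vehicle wells for no effect and artemisinin wells for full effect.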 Conditions: P. falciparum HB3 in erythrocytes, SYBR Green DNA, 72 h; at 28.5 µM (top of the series) unless noted. The method in brief:
as §1

The nature of experiment [13]: qHTS Screen of the MIPE 4.0 Collection Against Ewings Sarcoma (TC71) (AID 1259253; active = well fitted curve in the direction sought with a large enough effect; an effect the other way counts as inactive or inconclusive; note: nearly all actives have a fitted effect of over 40% in size; note: potency is the fitted concentration of half-maximal effect). The method in brief: as §2
Experiment [14] can be described thus: qHTS profiling for inhibitors of Plasmodium falciparum (3D7) proliferation (AID 743322).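 Note: infected erythrocytes exposed to compound for 72 h before lysis; 100% = DMSO vehicle wells and 0% = 0.29 µM artemisinin.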 Conditions: P. falciparum 3D7 proliferation; at 28.7 µM (top of the series). The procedure, abridged:
as §1

A short description of experiment [15]: qHTS profiling for inhibitors of Plasmodium falciparum (DD2) proliferation (AID 743323). Particulars: lower = more inhibition; at 28.7 µM (top of the series). The procedure, abridged:
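SYBR Green fluorescence (ex 485, em 535 nm) of lysed cultures gives parasite DNA content; wells normalized to artemisinin (0.29 uM) and DMSO controls. Infected red cells: 0.3% parasitemia, 2.5% hematocrit, 72 h, 37 C.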

T1 sequence (P35557 whole entry, looked up): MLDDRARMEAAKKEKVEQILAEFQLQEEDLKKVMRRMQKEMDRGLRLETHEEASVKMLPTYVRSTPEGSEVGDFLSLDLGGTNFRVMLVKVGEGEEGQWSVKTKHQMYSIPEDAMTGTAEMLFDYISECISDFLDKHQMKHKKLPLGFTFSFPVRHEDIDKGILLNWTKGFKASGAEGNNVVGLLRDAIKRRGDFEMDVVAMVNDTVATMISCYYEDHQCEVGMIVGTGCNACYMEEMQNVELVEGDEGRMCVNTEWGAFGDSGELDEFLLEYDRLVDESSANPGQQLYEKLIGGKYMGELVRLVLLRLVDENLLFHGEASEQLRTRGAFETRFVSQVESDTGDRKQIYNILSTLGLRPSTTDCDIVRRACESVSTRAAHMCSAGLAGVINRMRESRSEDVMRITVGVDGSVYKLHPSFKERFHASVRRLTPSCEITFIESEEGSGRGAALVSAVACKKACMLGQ
T1 sequence (Q14397 whole entry, looked up): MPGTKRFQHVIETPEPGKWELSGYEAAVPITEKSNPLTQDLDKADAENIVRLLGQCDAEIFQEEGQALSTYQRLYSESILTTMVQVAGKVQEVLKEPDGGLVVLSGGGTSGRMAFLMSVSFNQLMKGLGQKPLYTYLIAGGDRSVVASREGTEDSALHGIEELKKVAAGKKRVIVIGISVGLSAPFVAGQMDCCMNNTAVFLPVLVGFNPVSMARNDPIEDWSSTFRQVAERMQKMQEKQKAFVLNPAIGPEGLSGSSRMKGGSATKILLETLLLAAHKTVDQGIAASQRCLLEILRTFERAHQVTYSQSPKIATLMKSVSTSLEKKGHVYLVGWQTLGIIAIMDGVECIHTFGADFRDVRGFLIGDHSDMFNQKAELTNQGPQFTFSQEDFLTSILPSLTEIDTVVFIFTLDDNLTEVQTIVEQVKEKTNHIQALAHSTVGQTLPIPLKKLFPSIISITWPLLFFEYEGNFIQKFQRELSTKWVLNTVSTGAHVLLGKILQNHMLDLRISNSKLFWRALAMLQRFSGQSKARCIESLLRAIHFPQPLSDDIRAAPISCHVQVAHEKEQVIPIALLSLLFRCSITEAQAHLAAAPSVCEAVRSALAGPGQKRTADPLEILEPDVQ

Regarding `CC(=O)Oc1cc2c(s1)CCN(C(C(=O)C1CC1)c1ccccc1F)C2` (stereo unspecified), the max response in experiment [1] was 3.57% (inactive). Further, the parasite growth, % of DMSO control in experiment [2] amounted to 56.7%. In [3], this compound yielded a parasite growth remaining, % of DMSO control (lower = more inhibition) of 95.5%. The compound further displayed a parasite growth, % of control (lower = inhibition) in experiment [4] of 40.2%. For the same compound, the cell viability, % of control (lower = more cytotoxic) in [5] turned out to be 15.7%. The compound further showed a viability (% of control) in experiment [6] of 18.3%. The Potency result in [7] was “inactive”. In addition, the Potency was 2.35 µM (active) in experiment [8] and 3.72 µM (active) in experiment [9].
Consider `CC1(C)CCC2=C(O1)c1ccccc1C(=O)C2=O`, for which the outcome in experiment [10] and in experiment [11] was inactive. The parasite growth, % of DMSO control in experiment [2] came out at 22.8%. Moreover, the parasite growth remaining, % of DMSO control (lower = more inhibition) in experiment [3] was found to be 71%. Also, the parasite growth, % of control (lower = inhibition) in experiment [4] is 21.7%. The growth, % of control in [12] is 20.3%. For the same compound, in [5], the cell viability, % of control (lower = more cytotoxic) came to 4.24%. The compound also returned a viability (% of control) in [6] of 4.06%. Besides, the Potency result in experiment [7] is “inactive”. The Potency in experiment [8] was 26.4 µM (active); in experiment [13], 26.4 µM (active); in experiment [9] it was 23.5 µM (active).
In the case of `COc1cc2c(cc1OC)CN(CCc1ccc(NC(=O)c3cc(OC)c(OC)cc3NC(=O)c3cnc4ccccc4c3)cc1)CC2`, the parasite growth, % of DMSO control in experiment [2] stood at 39.1%. Further, in experiment [3], the parasite growth remaining, % of DMSO control (lower = more inhibition) came to 83.6%. In addition, the parasite growth, % of control (lower = inhibition) in experiment [4] came to 83.4%. Further, the growth, % of control in experiment [12] stood at 93.6%. In [5], the cell viability, % of control (lower = more cytotoxic) is 115%. This compound also showed a viability (% of control) in experiment [6] of 93.8%. The Potency result in [7] is “inactive”.
The compound `N#CC1(c2ccc(NC(=O)c3cccnc3NCc3ccncc3)cc2)CCCC1` displayed a parasite growth, % of DMSO control in [2] of 18.4%. In [12], this compound had a growth, % of control of 23.3%. Further, the cell viability, % of control (lower = more cytotoxic) in experiment [5] was determined as 286%. The compound also returned a viability (% of control) in experiment [6] of 93.1%. Also, the Potency in [7] was 18.7 µM (active).
Regarding `CS(=O)(=O)N(Cc1ccco1)CC(O)Cn1c2ccccc2c2ccccc21` (stereo unspecified), in experiment [2], the parasite growth, % of DMSO control worked out at 34.3%. This compound had a parasite growth remaining, % of DMSO control (lower = more inhibition) in experiment [3] of 12.4%. For the same compound, the parasite growth, % of control (lower = inhibition) in experiment [4] came to 58.2%. In addition, the cell viability, % of control (lower = more cytotoxic) in [5] turned out to be 75.4%. The compound further showed a viability (% of control) in experiment [6] of 65.5%. In [7], the Potency entry is “inactive”.
In experiment [2], `COc1cccc([C@@H](C)NCCCc2ccccc2Cl)c1` came in with a parasite growth, % of DMSO control of 6.27%. The same compound yielded a parasite growth remaining, % of DMSO control (lower = more inhibition) in experiment [3] of 78.7%. The compound further returned a parasite growth, % of control (lower = inhibition) in experiment [4] of 13.3%. In experiment [12], this compound registered a growth, % of control of 7.8%. Further, in [5], the cell viability, % of control (lower = more cytotoxic) stood at 172%. In experiment [6], the viability (% of control) is 66.2%. Further, the Potency entry in experiment [7] and in [9] was “inactive” each time.
Consider `CO[C@H]1C=CO[C@@]2(C)Oc3c(C)c(O)c4c(O)c(c5c(c4c3C2=O)NC2(CCN(CC(C)C)CC2)N=5)=NC(=O)C(C)=CC=C[C@H](C)[C@H](O)[C@@H](C)[C@@H](O)[C@@H](C)[C@H](OC(C)=O)[C@H]1C`, for which the parasite growth, % of DMSO control in experiment [2] was found to be 5.28%. This compound displayed a parasite growth remaining, % of DMSO control (lower = more inhibition) in experiment [3] of 17.8%. This compound also had a parasite growth, % of control (lower = inhibition) in experiment [4] of 12.8%. In [12], this compound showed a growth, % of control of 5.92%. Also, the cell viability, % of control (lower = more cytotoxic) in experiment [5] amounted to 106%. The compound also yielded a viability (% of control) in experiment [6] of 97.3%. In addition, the Potency result in [13] is “inactive”.
In [2], `O=c1c(-c2ccc(O)cc2)coc2cc(O[C@@H]3O[C@H](CO)[C@H](O)[C@H](O)[C@H]3O)ccc12` displayed a parasite growth, % of DMSO control of 91.8%. Besides, the parasite growth remaining, % of DMSO control (lower = more inhibition) in experiment [3] is 97.7%. Besides, the parasite growth, % of control (lower = inhibition) in [4] worked out at 85.3%. Moreover, the growth, % of control in experiment [12] worked out at 104%. Moreover, the cell viability, % of control (lower = more cytotoxic) in experiment [5] worked out at 101%. In experiment [6], this compound had a viability (% of control) of 99.8%. Further, the Potency entry in [13] and in [9] was “inactive” each time.
As for `c1ccc2c(-c3cnn4cc(-c5ccc(N6CCNCC6)cc5)cnc34)ccnc2c1`, in [1], the Potency is 3.72 µM (active). In addition, in experiment [14], the remaining parasite growth % (stronger effect = lower value) is -1.65%. In addition, the activity, percent of control in experiment [15] is -0.291%. In addition, the parasite growth, % of DMSO control in [2] was found to be 4.34%. Also, the parasite growth remaining, % of DMSO control (lower = more inhibition) in experiment [3] stood at 5.98%. Moreover, in [4], the parasite growth, % of control (lower = inhibition) came to 6.79%. This compound also showed a growth, % of control in experiment [12] of 5.81%. Also, the cell viability, % of control (lower = more cytotoxic) in [5] stood at 3.03%. The compound further displayed a viability (% of control) in [6] of 3.05%. The Potency result in experiment [7] and in experiment [9] was “inactive” throughout.
For `O=C1c2ccccc2-[n+]2ccc3c([nH]c4ccccc43)c21`, in experiment [2], the parasite growth, % of DMSO control worked out at 16.3%. The compound further yielded a parasite growth remaining, % of DMSO control (lower = more inhibition) in experiment [3] of 7.19%. Further, the growth, % of control in experiment [12] worked out at 4.72%. For the same compound, the cell viability, % of control (lower = more cytotoxic) in experiment [5] was 5.04%. The compound also had a viability (% of control) in experiment [6] of 3.57%. Further, the Potency is 1.05 µM (active) in experiment [8], 0.935 µM (active) in experiment [13] and 1.18 µM (active) in experiment [9].
